Source: PubChem BioAssay AID1851 (National Center for Advancing Translational Sciences (NCATS), 2009)
In all, about 16,000 compounds went through this assay and about 5,800 (36%) were called active. Another 23% or so got no clear call; they are omitted. This is one part of the list. A number with no mark means an inactive call. The call rests on the fitted dose curve; in most records, active means well fitted curve in the direction sought with a large enough effect; inconclusive means small, poorly fitted or top-dose-only effect, or effect the other way; inactive means no such curve, though single readings can be large or run the other way.
On the % scale 0 is the no-effect control and ±100 the full control effect.

The compounds below were run against Cytochrome P450 2C19 (Homo sapiens) (UniProt P33261) (assay: Cytochrome panel assay with activity outcomes). Conditions: recombinant CYP, pro-luciferin dealkylation, luminescence, p450-cyp2c19; series mostly up to 57.1 µM.
Cytochrome P450 2C19 (Homo sapiens), sequence (P33261 whole entry, looked up): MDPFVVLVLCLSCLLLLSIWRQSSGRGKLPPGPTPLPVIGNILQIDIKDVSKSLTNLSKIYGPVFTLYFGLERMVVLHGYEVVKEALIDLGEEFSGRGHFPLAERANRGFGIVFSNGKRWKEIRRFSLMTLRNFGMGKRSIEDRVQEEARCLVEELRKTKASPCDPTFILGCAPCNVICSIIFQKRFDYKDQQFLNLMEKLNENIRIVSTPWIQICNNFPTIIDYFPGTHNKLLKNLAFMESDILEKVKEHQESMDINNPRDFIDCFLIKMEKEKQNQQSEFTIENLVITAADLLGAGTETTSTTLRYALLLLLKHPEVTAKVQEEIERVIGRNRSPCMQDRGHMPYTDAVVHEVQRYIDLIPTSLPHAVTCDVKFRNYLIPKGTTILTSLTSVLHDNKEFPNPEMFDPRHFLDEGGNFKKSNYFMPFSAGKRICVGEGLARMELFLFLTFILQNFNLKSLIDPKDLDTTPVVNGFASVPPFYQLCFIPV
In the case of `Cc1c(N(C)CS(=O)(=O)O)c(=O)n(-c2ccccc2)n1C`, the AC50 is reported as “inactive”. `O=C(NCC1COc2ccccc2O1)C1CCN(S(=O)(=O)c2cccc3nsnc23)CC1` (configuration not stated) was tested, and the AC50 was 14.1 µM (active). `CC(=O)O[C@@H](C)C[N+](C)(C)C` was tested, and the AC50 was “inactive”. For `COc1cc(NC(=O)c2ccccc2Cl)ccc1NC(=O)c1ccco1`, the AC50 was 8.91 µM (active). `CC12CC[C@@H]3c4ccc(OP(=O)(O)O)cc4CCC3C1CCC2=O` (some centres not stated) was tested, and the activity, negative = inhibition was -12.5% [at 11.4 µM]. For `Clc1ccc(CC[C@H](Cn2ccnc2)Sc2c(Cl)cccc2Cl)cc1`, the AC50 was 0.00251 µM (active). With `Nc1nccc(Nc2ccc(S(N)(=O)=O)cc2)n1` the activity, negative = inhibition was -11.8% [at 11.4 µM]. `COc1cccc(NC(=O)CSc2nc3ccccc3cc2Cc2ccccc2)c1` was tested, and the AC50 was 0.251 µM (active). `O=C(O)/C=C\[C@H](O)c1ccc(Cl)cc1` was tested, and the AC50 was “inactive”. `O=S(=O)(N/N=C\c1ccc2c(c1)OCO2)c1ccc(Cl)cc1` was tested, and the AC50 was 0.794 µM (active). For `O=c1c(CCc2ccccc2)nc2cnc(Oc3cccc(Cl)c3)nc2n1C[C@H]1CCCO1`, the AC50 was 20 µM (active). With `Cc1cc(=Nc2ccc3c(c2)c(N)cc(C)[n+]3C)nc(N)n1C` the activity, negative = inhibition was 35.5% [at 11.4 µM]. In the case of `CCn1c(SCc2cccc(C)c2)nnc1-c1ccccc1`, the AC50 is reported as 0.501 µM (active). In the case of `O=C(Oc1ccccc1)N1CCC2(CC1)CCN(c1ccccc1)CC2`, the AC50 is reported as “inactive”. `CCC(CC)C(=O)Nc1cccc(/C(C)=N\NC(=O)c2ccc(C)s2)c1` was tested, and the AC50 was “inactive”. In the case of `O=C(c1coc(=O)c2ccccc12)N1CCN(Cc2ccccc2)CC1`, the AC50 is reported as 2.24 µM (active). With `Cc1ccc(C(=O)COC(=O)CNC(=O)Cc2ccccc2)cc1[N+](=O)[O-]` the AC50 was “inactive”. `COc1ccccc1CN1CC[C@@]2(CCCN(C(=O)c3ccco3)C2)C1` was tested, and the AC50 was “inactive”. With `CC(=O)NCCNc1ncnc2ccc(-c3ccc(C(=O)N(C)C)cc3)cc12` the AC50 was “inactive”. `c1cncc(-c2ccc3ncnc(NCCN4CCOCC4)c3c2)c1` was tested, and the AC50 was “inactive”. `C=CCn1c(SCC(=O)N2CC(=O)Nc3ccccc32)nc2scc(-c3ccccc3)c2c1=O` was tested, and the AC50 was 7.94 µM (active). `Cc1nc2c(ccc3nc(NC(=O)c4ccc5c(c4)OCCO5)sc32)s1` was tested, and the AC50 was 2.51 µM (active). `CCn1c2ccccc2c2cc(NC(=O)C/C(C)=N/NC(=O)c3ccccc3N)ccc21` was tested, and the AC50 was 2.24 µM (active). In the case of `O=C(c1ccncc1)N1CCC2(CCCN(C(c3ccccc3)c3ccccc3)C2)CC1`, the AC50 is reported as 10 µM (active). In the case of `COCC(=O)N1CCC2(CCCN(Cc3ccccc3OC)C2)CC1`, the AC50 is reported as “inactive”. For `Cc1c(CCO)c(=O)n(-c2ccccc2)n1S(=O)(=O)c1c(Cl)cc(Cl)cc1Cl`, the AC50 was 2.82 µM (active). For `CC(=O)OCc1c(C(F)(F)F)nn(C)c1Sc1ccccc1`, the AC50 was 0.891 µM (active). In the case of `Cc1ccc(N=Cc2cc(C)n(C3CCCC3)c2C)cc1`, the AC50 is reported as 17.8 µM (active). `Cc1cc(Cc2cc(Cc3cc(C)cc(C(C)(C)C)c3O)c(C)cc2C)c(O)c(C(C)(C)C)c1` was tested, and the AC50 was 1 µM (active). `Cc1ccc(CSc2nnc(C(F)(F)F)n2Cc2ccc(F)cc2)cc1` was tested, and the AC50 was 2.82 µM (active). `O=C(/C=C/c1ccco1)Nc1ccc(Oc2ccccc2)cc1` was tested, and the AC50 was 5.01 µM (active). In the case of `CN(C)C(=O)c1ccc(-c2cncnc2NCc2ccccc2)cc1`, the AC50 is reported as “inactive”. `C[C@@H](C(=O)NCc1cccc2ccccc12)[C@H]1C[C@]1(C)[C@H](NC(=O)OCc1ccccc1)c1ccccc1` was tested, and the AC50 was 2.51 µM (active). For `CCN1CCC[C@@H](OC(=O)C(c2ccccc2)c2ccccc2)C1`, the AC50 was “inactive”. With `CN(C)c1ncc2nc(-c3ccc(Cl)cc3)c(=O)n(C)c2n1` the AC50 was “inactive”. With `COc1cc(C2C(C#N)=C(N)OC3=C2C(=O)CCC3)c([N+](=O)[O-])cc1OC` (configuration not stated) the AC50 was “inactive”. With `Cc1ccc(C(=O)C(OC(=O)CCC(=O)Nc2cccc(C)c2)c2ccccc2)cc1` (configuration not stated) the AC50 was 11.2 µM (active). `Cc1cccc(CNc2ncnc3ccc(-c4ccc5c(c4)OCO5)cc23)c1` was tested, and the AC50 was 5.01 µM (active). In the case of `CO[C@@H]1COC(=O)[C@H](Cc2ccccc2)NC(=O)C/C=C\[C@@H](C)[C@H](OC)COC(=O)[C@@H](C)NC(=O)C/C=C\[C@H]1C`, the activity, negative = inhibition is reported as 10.6% [at 11.4 µM]. `CN(C)Cc1ccccc1-c1nc(NCc2cccs2)c2ccccc2n1` was tested, and the AC50 was “inactive”. `CCOC(=O)c1cnc(-n2nc(C)cc2C)nc1NCCO` was tested, and the AC50 was “inactive”. For `CC(=O)OCC(=O)[C@@]1(O)CC[C@@H]2[C@H]3CCC4=CC(=O)C=C[C@]4(C)[C@]3(F)[C@@H](O)C[C@@]21C`, the AC50 was “inactive”. For `CN(CC(=O)Nc1ccc(F)c(F)c1)S(=O)(=O)c1cccc2nsnc12`, the AC50 was 3.55 µM (active). `CC(=O)N(/N=C1\Sc2ccccc2C1=O)c1ccccc1` was tested, and the AC50 was 3.16 µM (active). `CN(C)c1nccc(N(Cc2ccccc2)Cc2ccccc2)c1C#N` was tested, and the AC50 was 4.47 µM (active). With `COc1c2ccoc2nc2c(OC)c(OC[C@H](O)C(C)(C)O)ccc12` the AC50 was “inactive”. `CC(C)(C)c1cc2c(O)c(c1)Cc1cc(C(C)(C)C)cc(c1O)Cc1cc(C(C)(C)C)cc(c1O)Cc1cc(C(C)(C)C)cc(c1O)Cc1cc(C(C)(C)C)cc(c1O)Cc1cc(C(C)(C)C)cc(c1O)Cc1cc(C(C)(C)C)cc(c1O)Cc1cc(C(C)(C)C)cc(c1O)C2` showed an activity, negative = inhibition of -8.28% [at 11.4 µM]. For `CC1(C)OC(=O)NC1=O`, the AC50 was “inactive”. `CCOC(=O)C1=C(N)n2c(s/c(=C\c3ccco3)c2=O)=C(C(=O)OCC)C1c1ccco1` (configuration not stated) was tested, and the AC50 was 8.91 µM (active). For `Cc1ccc(NC(=O)CCSc2nnc3ccccn23)cc1`, the AC50 was 0.794 µM (active). In the case of `C=CC[C@@H]1C=C[C@@H](O/N=C\[C@@H](OC)[C@H](C)/C=C\CC(=O)OC)[C@@H](CO)O1`, the activity, negative = inhibition is reported as -6.92% [at 11.4 µM]. `COc1cc(/C=C2/C(=N)N3C=CSC3=NC2=O)ccc1OCCCOc1ccccc1C` was tested, and the AC50 was 7.94 µM (active). In the case of `COc1ccc(CC(NC(C)=O)C(=O)NC2CCN(C(=O)Nc3ccc(Cl)cc3)CC2)cc1OC` (configuration not stated), the AC50 is reported as “inactive”. For `CC(CC(=O)O)CC(=O)Nc1ccc(S(N)(=O)=O)cc1` (configuration not stated), the AC50 was “inactive”. `CO[C@H]1COC(=O)[C@H]2CCCN2C(=O)C/C=C\[C@@H](C)[C@H](OC)COC(=O)C/C=C\[C@@H]1C` showed an activity, negative = inhibition of 19.4% [at 11.4 µM]. `Cc1ccc(NC(=O)Nc2nc(-c3ccc(C)s3)cs2)cc1` was tested, and the AC50 was 6.31 µM (active). With `COc1cccc(-c2nc(NCc3cccnc3)c3ccccc3n2)c1` the AC50 was 25.1 µM (active). For `Clc1ccc(-n2nnnc2CN2CCOCC2)cc1`, the AC50 was 11.2 µM (active). `CC12CS(=O)(=O)CC1SC(=S)N2c1ccccn1` (configuration not stated) was tested, and the AC50 was “inactive”. `COc1ccc(C(NC(=O)c2ccc(-c3ccccc3)cc2)c2ccccc2)cc1` (configuration not stated) was tested, and the AC50 was “inactive”. For `FC(F)(F)c1ccccc1-c1cncnc1Nc1ccccc1`, the AC50 was 7.94 µM (active). `CN[C@@H]1[C@H](O[C@H]2[C@@H](O[C@@H]3[C@@H](O)[C@@H](O)[C@@H](N=C(N)N)[C@@H](O)[C@@H]3N=C(N)N)O[C@@H](C)[C@]2(O)CO)O[C@H](CO)[C@@H](O)[C@@H]1O` gave an activity, negative = inhibition of 18.4% [at 25.6 µM]. In the case of `Cc1ccc(C)c(-c2cc(C(=O)Nc3nccs3)c3ccccc3n2)c1`, the AC50 is reported as 10 µM (active). With `COc1cc(OC)c2c(c1Cl)O[C@@]1(C2=O)[C@H](C)CC(=O)C[C@@H]1OC` the AC50 was “inactive”. `Oc1ccccc1-c1cc(-c2ccccc2)no1` was tested, and the AC50 was 7.94 µM (active). For `Cc1cc2ccccc2c(=O)n1CC(=O)NCC(=O)N1CCCC1`, the AC50 was “inactive”. For `Clc1ccc(-c2nnc(CCc3ccccc3)o2)c(Cl)c1`, the AC50 was 1.41 µM (active). `O=C1c2ccccc2C2=Nc3ccccc3SC(c3ccccc3F)C12` (configuration not stated) was tested, and the AC50 was 1.58 µM (active). With `Cc1ccn2c(NC(=O)c3ccccc3)c(-c3cccs3)nc2c1` the AC50 was 17.8 µM (active). `CCc1cc2c(nc1CC)CCN(CC/C(C)=N/OC[C@@H](C)[C@H](OCc1ccccc1)C(C)C)C2` showed an activity, negative = inhibition of -15.6% [at 11.4 µM]. For `O=C(CN1CCN(S(=O)(=O)c2ccc(Cl)cc2)CC1)Nc1ccc2c(c1)OCO2`, the AC50 was 2.82 µM (active). In the case of `CCCCCCc1c(C[C@H](N)C(=O)O)o[nH]c1=O`, the AC50 is reported as “inactive”. For `COc1cc(S(C)=O)ccc1-c1nc2ncccc2[nH]1` (configuration not stated), the AC50 was “inactive”. In the case of `COc1ccc(OC)c(NC(=O)C(CC(=O)O)NCc2ccco2)c1` (configuration not stated), the AC50 is reported as “inactive”. `COc1ccc(CNn2c(C)nc3ccccc3c2=O)cc1` was tested, and the AC50 was 0.316 µM (active). In the case of `COc1ccccc1-c1cc(C(=O)Nc2cc(C)n(Cc3ccc(Cl)cc3)n2)no1`, the AC50 is reported as 2.51 µM (active). For `Cc1ccc2ncc([N+](=O)[O-])n2c1`, the AC50 was “inactive”. In the case of `Cn1c(CNC(=O)Nc2ccccc2)nnc1SCc1ccccc1`, the AC50 is reported as 7.08 µM (active). `Cc1ccccc1Cn1c(Cc2ccccc2)nc2ccccc21` was tested, and the AC50 was 2 µM (active). `COC(=O)[C@@]1(Cc2ccc(OC)cc2)[C@H]2c3cc(C(=O)N(C)C)[nH]c3C[C@H]2CN1C(=O)c1ccccc1` was tested, and the AC50 was 5.01 µM (active). `O=c1c(-c2cc(F)cc(F)c2)nc2cncnc2n1C1CC1` was tested, and the AC50 was “inactive”. With `CN(C)Cc1ccccc1-c1cc(N(C)Cc2ccco2)ncn1` the AC50 was “inactive”. `O=C(O)/C(=C\c1ccccc1)Cc1ccccc1` was tested, and the activity, negative = inhibition was -14.2% [at 11.4 µM]. `CCN(CCO)C[C@H]1CCC[C@H]2CCCC[C@@H]21` was tested, and the activity, negative = inhibition was 12.1% [at 11.4 µM]. In the case of `CC(C)NC(=O)N1CCCC2(CCN(C(=O)c3ccco3)CC2)C1`, the AC50 is reported as “inactive”. For `O=C(NCc1ccco1)Nc1cccs1`, the AC50 was 11.2 µM (active). For `COc1ccccc1CNc1ncnc2ccc(-c3cccc(NS(C)(=O)=O)c3)cc12`, the AC50 was 15.8 µM (active). `O=C(NCCNS(=O)(=O)c1ccc(Cl)cc1)c1cc(OCC(F)(F)F)ccc1OCC(F)(F)F` was tested, and the AC50 was 2.51 µM (active). For `COc1ccc(-n2c(=O)c(-c3cn(C)c4ccccc34)nc3cncnc32)cc1`, the AC50 was 15.8 µM (active). With `O=C(c1ccco1)N1CCC2(CCCN(c3ccccc3)C2)CC1` the AC50 was “inactive”. For `CCc1sc(-c2c(C#N)c(N)nc3c2CCCCCC3)cc1[N+](=O)[O-]`, the AC50 was 3.98 µM (active). Compound `Oc1ccccc1CNCc1ccccc1O` has an activity, negative = inhibition of -44.5% [at 11.4 µM].
